# Test results from PubChem BioAssay.
# The source made the active and inactive calls. Unless noted, the rule behind the calls is not given here.
# Tests used:
# [1] = compound effects on lung adenocarcinoma cell viability – A549, calcein-AM fluorescence, 48 h, basal, profiling panel (AID 1162); settings: higher = more signal; note: test concentration not given here
# [2] = compound effects on differentiated 3T3-L1 adipocyte viability – cell-based, 3T3-L1 adipocytes, calcein-AM fluorescence, 48 h, basal, profiling panel (AID 1163); settings: 3T3-L1 adipocytes viability, higher = more signal; note: test concentration not given here
# [3] = compound effects on hepatocellular carcinoma cell viability – HepG2, calcein-AM fluorescence, 48 h, basal, profiling panel (AID 1164); settings: higher = more signal; note: test concentration not given here
# [4] = compound effects on multiple myeloma cell viability – MM1S, calcein-AM fluorescence, 48 h, basal, profiling panel (AID 1165); settings: higher = more signal;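 note: viability of MM1S multiple myeloma cells under basal unstimulated conditions; test concentration not given here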
# [5] = calcein-AM signal in unstimulated myeloma cells – cell-based, calcein-AM fluorescence, 48 h, PK04 Diversity Set, profiling panel (AID 1166); settings: RPMI8226 myeloma viability, higher = more signal;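 note: cells grown under basal conditions without added stimulus; test concentration not given here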
# [6] = JC-1 mitochondrial signal, unstimulated HepG2 cells – cell-based, JC-1 fluorescence, 24 h, 100 nL compound, profiling panel (AID 1167); settings: HepG2 mitochondrial potential, higher = more signal; note: test concentration not given here
# [7] = JC-1 mitochondrial signal, unstimulated adipocytes – cell-based, JC-1 fluorescence, 3T3-L1 adipocytes, 24 h, 100 nL compound, profiling panel (AID 1168); settings: JC-1 mitochondrial fluorescence, higher = more signal, called active from +8 up or from −8 down; note: test concentration not given here
# [8] = JC-1 mitochondrial signal, unstimulated myeloma cells – cell-based, JC-1 fluorescence, RPMI8226, 24 h, 100 nL compound, profiling panel (AID 1169); settings: JC-1 mitochondrial potential fluorescence, higher = more signal; note: test concentration not given here
# [9] = JC-1 mitochondrial signal, unstimulated MM1S myeloma – cell-based, JC-1 fluorescence, 24 h, 100 nL compound, profiling panel (AID 1170); settings: MM1S mitochondrial potential, higher = more signal; note: test concentration not given here
# [10] = resazurin metabolic signal in A549 cells – cell-based, resazurin fluorescence, 24 h, PK04 Diversity Set, profiling panel (AID 1171); settings: A549 viability, higher = more signal, called active from +8 up or from −8 down; note: test concentration not given here
# [11] = resazurin metabolic signal in HepG2 cells – cell-based, resazurin fluorescence, 24 h, PK04 Diversity Set, profiling panel (AID 1172); settings: HepG2 viability, higher = more signal; note: test concentration not given here
# [12] = budding yeast growth changes without added modifier – OD600, strain BY4716, 24 h, basal condition, primary screen (AID 1173); settings: S. cerevisiae BY4716 growth, OD600, 24 h; higher = more signal, called active from +8 up or from −8 down
# [13] = viability profiling in MM1S myeloma cells – cell-based, resazurin fluorescence, basal, 24 h, PK04 Diversity Set, profiling panel (AID 1174); settings: higher = more signal, called active from +8 up or from −8 down; note: test concentration not given here
# [14] = biological target: Dihydroorotate dehydrogenase (quinone), mitochondrial (Plasmodium falciparum (isolate 3D7)) (UniProt Q08210); test: inhibition of P. falciparum DHODH – biochemical, C-terminal His tag, absorbance 600 nm, primary screen (AID 1175); settings: PfDHODH enzyme, DCIP absorbance 600 nm; higher = more signal, called active from +8 up or from −8 down;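 note: recombinant parasite enzyme with a five histidine tag at its C terminus; test concentration not given here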
# Dihydroorotate dehydrogenase (quinone), mitochondrial (Plasmodium falciparum (isolate 3D7)), sequence (Q08210 whole entry, looked up): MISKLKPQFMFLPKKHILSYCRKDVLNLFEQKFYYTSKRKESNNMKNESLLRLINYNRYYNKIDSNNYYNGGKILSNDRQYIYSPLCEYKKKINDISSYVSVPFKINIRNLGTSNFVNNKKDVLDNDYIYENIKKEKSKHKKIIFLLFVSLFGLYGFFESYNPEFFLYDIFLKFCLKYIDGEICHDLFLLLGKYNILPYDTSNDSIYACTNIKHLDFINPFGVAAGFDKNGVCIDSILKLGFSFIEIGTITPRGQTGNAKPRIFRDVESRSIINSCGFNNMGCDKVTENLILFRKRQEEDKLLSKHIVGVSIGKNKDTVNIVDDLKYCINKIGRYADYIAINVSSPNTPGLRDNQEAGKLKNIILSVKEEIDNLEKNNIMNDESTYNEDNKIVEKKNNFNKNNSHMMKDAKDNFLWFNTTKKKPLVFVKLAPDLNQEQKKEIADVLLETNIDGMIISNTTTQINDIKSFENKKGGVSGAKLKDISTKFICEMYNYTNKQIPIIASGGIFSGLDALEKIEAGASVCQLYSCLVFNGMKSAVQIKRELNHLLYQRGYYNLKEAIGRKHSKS
# [15] = inhibition of PAO1 biofilm formation – strain PAO1, LB-PBS medium, absorbance 600 nm, primary screen (AID 1176); note: test concentration not given here; settings: P. aeruginosa PAO1 growth/biofilm, A600, 12 h; higher = more signal
# [16] = growth modulation of vineyard yeast isolate – strain RM11-1a, OD600, basal, 24 h, primary screen (AID 1177);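 note: cultures grown under basal conditions with no added stressor; test concentration not given here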; settings: S. cerevisiae RM11-1a growth, OD600, 24 h; higher = more signal, called active from +8 up or from −8 down
# [17] = growth of efflux-deficient E. coli DRC39 – strain DRC39, OD650, 24 h, E. coli filamentation inducers, primary screen (AID 1178);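 note: growth measured as culture turbidity by optical density at 650 nm; test concentration not given here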; settings: E. coli DRC39 acrAB, higher = more signal, called active from +8 up or from −8 down
# [18] = growth of efflux-deficient E. coli DRC39 – strain DRC39, OD650, 48 h, E. coli filamentation inducers, primary screen (AID 1179);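 note: screen aims at cell division blockers that make cells filament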; settings: E. coli DRC39 delta-acrAB growth, higher = more signal, called active from +8 up or from −8 down
# [19] = viability profiling in RPMI8226 myeloma cells – cell-based, resazurin fluorescence, basal, 24 h, PK04 Diversity Set, profiling panel (AID 1180); settings: higher = more signal;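 note: RPMI8826 multiple myeloma cell line at 5000 cells per well; test concentration not given here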
# [20] = biological target: E3 ubiquitin-protein ligase XIAP (Homo sapiens) (UniProt P98170); test: small molecules binding XIAP protein – biophysical, small-molecule microarray, fluorescence 635 nm, primary screen (AID 1181); settings: higher = more signal;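 note: score merges 667 nm emission and signal to noise over triplicate slides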
# E3 ubiquitin-protein ligase XIAP (Homo sapiens), sequence (P98170 whole entry, looked up): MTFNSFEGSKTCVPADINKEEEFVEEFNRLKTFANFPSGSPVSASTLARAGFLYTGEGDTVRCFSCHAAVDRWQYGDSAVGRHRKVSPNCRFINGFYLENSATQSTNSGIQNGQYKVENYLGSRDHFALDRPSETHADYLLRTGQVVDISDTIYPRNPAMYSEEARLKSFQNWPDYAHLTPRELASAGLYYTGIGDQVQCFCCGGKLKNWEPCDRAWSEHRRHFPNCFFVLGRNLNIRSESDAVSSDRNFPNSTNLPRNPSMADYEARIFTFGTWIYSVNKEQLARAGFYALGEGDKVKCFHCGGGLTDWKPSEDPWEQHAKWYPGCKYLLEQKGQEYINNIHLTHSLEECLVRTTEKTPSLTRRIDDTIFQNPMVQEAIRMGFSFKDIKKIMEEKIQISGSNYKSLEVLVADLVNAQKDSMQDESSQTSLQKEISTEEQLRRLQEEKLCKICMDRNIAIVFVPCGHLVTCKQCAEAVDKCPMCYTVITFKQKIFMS
structure (smiles),measurement,setting,value
[N-]=[N+]=NCc1ccccc1[C@H]1OC(c2ccc(OCCCO)cc2)=N[C@@]1(Cc1ccccc1N=[N+]=[N-])C(=O)N1CCCCC1,z-score,[1],-0.457
same,z-score,[2],-0.5
same,z-score,[3],-0.536
same,z-score,[4],-2.14
same,z-score,[5],-2.79
same,z-score,[6],1.06
same,z-score,[7],0.0871 (inactive)
same,z-score,[8],-0.978
same,z-score,[9],-1.76
same,z-score,[10],-0.409 (inactive)
same,z-score,[11],-0.585
same,z-score,[12],-0.707 (inactive)
same,z-score,[13],-2.42 (inactive)
same,composite z-score,[14],-0.062 (inactive)
same,z-score,[15],0.879 (inactive)
same,z-score,[16],1.66 (inactive)
same,z-score,[17],-0.457 (inactive)
same,z-score,[18],0.495 (inactive)
same,z-score,[19],-2.94
same,composite z-score,[20],-0.0062
CN(C)CCCNC(=O)[C@@]1(Cc2ccccc2I)c2ccccc2C(=O)N(Cc2ccccc2Cl)[C@H]1c1ccc(CO)cc1,z-score,[1],-4.22
same,z-score,[2],0.711
same,z-score,[3],-5.11
same,z-score,[4],-3.8
same,z-score,[5],-4.38
same,z-score,[6],-1.9
same,z-score,[7],-0.373 (inactive)
same,z-score,[8],-0.935
same,z-score,[9],-2.3
same,z-score,[10],-6.99 (inactive)
same,z-score,[11],-6.48
same,z-score,[12],-7.72 (inactive)
same,z-score,[13],-8.82 (active)
same,composite z-score,[14],-0.205 (inactive)
same,z-score,[15],-0.233 (inactive)
same,z-score,[16],-0.0889 (inactive)
same,z-score,[17],-0.268 (inactive)
same,z-score,[18],-1.26 (inactive)
same,z-score,[19],-6.59
same,composite z-score,[20],0.166
C=CCC(OC(C)=O)[C@@H]1[C@@H](N(Cc2ccc(-c3ccccc3)cc2)C(=O)Cc2ccc(OC)cc2)c2cc(OCCCO)ccc2N1C(=O)c1ccc(-c2ccccc2)cc1 (stereo not given in full),z-score,[1],0.817
same,z-score,[2],0.397
same,z-score,[3],1.3
same,z-score,[4],0.366
same,z-score,[5],0.368
same,z-score,[6],3.34
same,z-score,[7],0.269 (inactive)
same,z-score,[8],0.298
same,z-score,[9],0.494
same,z-score,[10],1.21 (inactive)
same,z-score,[11],0.192
same,z-score,[12],-1.13 (inactive)
same,z-score,[13],0.833 (inactive)
same,composite z-score,[14],-0.0887 (inactive)
same,z-score,[15],-0.24 (inactive)
same,z-score,[16],-0.754 (inactive)
same,z-score,[17],1.57 (inactive)
same,z-score,[18],0.807 (inactive)
same,z-score,[19],0.989
same,composite z-score,[20],0.233
COCCCNC(=O)[C@@]1(Cc2ccccc2N=[N+]=[N-])N=C(c2ccc(OCCCO)cc2)O[C@H]1c1ccccc1CN=[N+]=[N-],z-score,[1],-0.603
same,z-score,[2],1.66
same,z-score,[3],-0.456
same,z-score,[4],-1.72
same,z-score,[5],-3.93
same,z-score,[6],3.03
same,z-score,[7],0.557 (inactive)
same,z-score,[8],-1.21
same,z-score,[9],-0.593
same,z-score,[10],-1.92 (inactive)
same,z-score,[11],-0.859
same,z-score,[12],-0.255 (inactive)
same,z-score,[13],-1.2 (inactive)
same,composite z-score,[14],0.283 (inactive)
same,z-score,[15],1.72 (inactive)
same,z-score,[16],0.154 (inactive)
same,z-score,[17],2.63 (inactive)
same,z-score,[18],0.575 (inactive)
same,z-score,[19],-2.25
same,composite z-score,[20],-0.183
O=C1O[C@H](c2ccccc2)[C@H](c2ccccc2)N2[C@H]1[C@@H](C(=O)N1CCN(c3ncccn3)CC1)[C@]1(C(=O)Nc3ccc(C#CCCO)cc31)[C@H]2c1ccccc1OCCO,z-score,[1],1.09
same,z-score,[2],0.569
same,z-score,[3],0.313
same,z-score,[4],-0.445
same,z-score,[5],-2.95
same,z-score,[6],0.308
same,z-score,[7],0.488 (inactive)
same,z-score,[8],-0.794
same,z-score,[9],-0.0117
same,z-score,[10],1.92 (inactive)
same,z-score,[11],-0.141
same,z-score,[12],0.687 (inactive)
same,z-score,[13],-0.31 (inactive)
same,composite z-score,[14],-0.49 (inactive)
same,z-score,[15],1.34 (inactive)
same,z-score,[16],1.91 (inactive)
same,z-score,[17],0.156 (inactive)
same,z-score,[18],0.614 (inactive)
same,z-score,[19],-1.36
same,composite z-score,[20],-0.16
